Measured values as given in ChEMBL document CHEMBL3988442, “University of Dundee, Small-Polar-MMV Screening Library” (2021).

Columns and labels:
[1] = biological target: T1, Aspartate--tRNA(Asp/Asn) ligase (Mycobacterium tuberculosis (strain ATCC 25618 / H37Rv)) (UniProt P9WFW3); test: Assay for Asp RNA synthetase-1 from Mycobacterium tuberculosis; format: functional; parameters: scale not given: direction of the effect not stated beside the values; settings: 30 µM; note: in the data most compounds retested in dose-response had high values
T1 sequence (whole entry): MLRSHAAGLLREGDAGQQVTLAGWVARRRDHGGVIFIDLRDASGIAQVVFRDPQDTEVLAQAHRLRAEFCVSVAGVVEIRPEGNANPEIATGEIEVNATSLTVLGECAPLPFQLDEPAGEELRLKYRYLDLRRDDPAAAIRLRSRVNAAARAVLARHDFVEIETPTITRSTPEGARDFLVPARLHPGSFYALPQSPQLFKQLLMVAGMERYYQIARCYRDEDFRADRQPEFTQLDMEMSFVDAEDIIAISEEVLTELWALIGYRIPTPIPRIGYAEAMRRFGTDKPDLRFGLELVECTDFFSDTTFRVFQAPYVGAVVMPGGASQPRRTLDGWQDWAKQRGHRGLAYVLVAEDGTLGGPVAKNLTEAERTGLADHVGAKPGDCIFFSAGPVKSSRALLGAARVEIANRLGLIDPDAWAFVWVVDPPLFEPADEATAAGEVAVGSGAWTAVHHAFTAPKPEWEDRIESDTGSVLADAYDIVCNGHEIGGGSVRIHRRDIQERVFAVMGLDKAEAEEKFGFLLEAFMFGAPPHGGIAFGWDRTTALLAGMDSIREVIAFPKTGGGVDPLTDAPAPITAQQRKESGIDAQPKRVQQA

[2] = biological target: Shiga toxin 2 (Escherichia coli O157:H7) (UniProt P09385+P09386); test: E. coli 0.157:H7 Shiga Toxin SOP - stx2 screening assay; format: functional; parameters: scale not given: direction of the effect not stated beside the values; settings: 30 µM

Structure (SMILES)	Percent Effect [1]	Percent Effect [2]
Cc1oc(C)c(C(=O)NCc2cccnc2N(C)C)c1C	-2.01%	35.3%
Cc1ccc(C(=O)N2CCN(CC(O)c3ccc(F)cc3)CC2)s1 (centres undefined)	0.567%	32.2%
Cc1cnn(CC2CCCCN2Cc2nnc(C3CC3)n2C)c1 (centres undefined)	-3.3%	1.19%
CC(C)(C(=O)NCC(N)=O)c1ccccc1F	-1.56%	-19.3%
CN(CC1CC1)C(=O)CN(Cc1cccc(O)c1)C1CCC(O)CC1 (centres undefined)	-0.296%	6.41%
CCOc1ccccc1Nc1nc2c(C)nn(C)c2c(=O)n1C	1.66%	-24.7%
Cc1cnn(CC2CCCN2Cc2coc(-c3cccs3)n2)c1 (centres undefined)	1.41%	4.89%
CCC(CC)c1cc(CNC(=O)N2CCOCC2CC)on1 (centres undefined)	-2.19%	9.7%
CC(=O)NCCNC(=O)c1sc(-c2ccc(C)cc2C)nc1C	3%	2.48%
CC(Oc1ccccc1C(F)(F)F)C(=O)NCCC(=O)N(C)C (centres undefined)	-1.14%	8.25%
CCS(=O)(=O)N1Cc2nccn2CC(COc2cccnc2)C1 (centres undefined)	-1.75%	-12.5%
CC(C)c1nc2n(n1)CC(NCc1nnc(-c3ccco3)o1)CC2 (centres undefined)	-3.46%	11.7%
O=C1CC[C@H]2CN(Cc3ccc(Cl)s3)CC[C@H]2N1CCc1c[nH]cn1	0.912%	-115%
COc1ccc(OC)c(C(C)Nc2nc3c(C)nn(C)c3c(=O)n2C)c1 (centres undefined)	4.76%	-69.5%
Cc1cc(C)c(CNC(=O)NCCOc2ccc3c(c2)CCC3)c(=O)[nH]1	-2.17%	15%
Cc1ccc(NC2CCN(C(=O)COCC(F)(F)F)CC2)nn1	-0.48%	-13.9%
Cc1n[nH]c(=O)c2c(NC(=O)CN3CCOC(C)C3)oc(C)c12 (centres undefined)	-3.61%	-52.2%
Cc1[nH]ccc1C(=O)N1CCCC(c2nccn2Cc2cscn2)C1 (centres undefined)	-2.28%	4.58%
CCc1nnc(Nc2cccc(C3CCN(CCO)CC3)n2)s1	-4.6%	-9.69%
Cc1nc(C)n(CC2CCCCN2CC(=O)Nc2ccncc2)n1 (centres undefined)	-1.82%	-16.8%
O=C(NCCc1ccccn1)C1=NN(c2ccccc2)C(=O)CN1	11.3%	1.11%
CSc1ccccc1CN1CCn2nc(CNC(C)=O)cc2C1	6.15%	-66.1%
COc1cc(CCC(=O)NCC2CCCN2C)ccc1OCC(F)(F)F (centres undefined)	1.43%	22.2%
COCCCN(CCOC)C(=O)Nc1ccc(C)cc1C	0.599%	1.16%

Structure (SMILES)	Percent Effect [1]	Percent Effect [2]
CN(C)CC(=O)N1CCOCC2(C1)CN(c1ccccc1)C(=O)CO2 (centres undefined)	3.93%	-23.2%
Cc1cc(C)c(CNC(=O)C2CCCN(c3cnccn3)C2)c(=O)[nH]1 (centres undefined)	-0.345%	30.7%
O=C(NCC(O)c1cccc(F)c1)c1cccnc1O (centres undefined)	-2.85%	-19%
COCc1nc(C(=O)N2CCCCC2Cn2cc(C)cn2)cs1 (centres undefined)	0.0865%	5.33%
Cc1n[nH]c(C2CN(C(=O)CCc3ccco3)CCO2)n1 (centres undefined)	7.13%	-9.36%
O=C1CC2(CCN(Cc3ccoc3)C2)CN1c1ccc2c(c1)OCO2 (centres undefined)	5.29%	-93.1%
Cc1noc(C)c1CNC(=O)N1CCC(C(O)c2ccccc2)CC1 (centres undefined)	-2.1%	-19.9%
Cc1ncc(C)c(N2CCCC(CO)(Cc3cccc(Cl)c3)C2)n1 (centres undefined)	2.71%	-21.4%
O=C(Cc1csc(-c2nnc[nH]2)n1)N1CCCC1Cn1cccn1 (centres undefined)	-4.54%	5.43%
COC1CCCN(Cc2nc(Cc3ccccc3F)no2)C1 (centres undefined)	-7.18%	6.38%
CCN(C(c1cccnc1)c1ccc2c(c1)CCO2)S(C)(=O)=O (centres undefined)	-3.44%	-49.4%
CCc1nnc2n1CCN(C(=O)c1csc(-c3cnn(C)c3)n1)C2	0.836%	-15.8%
COc1ccc(C[C@H]2CN(c3nnc(C)s3)CC[C@@H]2OC)cc1	7.75%	-17.5%
Cn1cc(CN2CCc3nc(-c4ccccn4)nc(O)c3C2)cn1	-5.28%	-24.6%
CCn1c(C)nnc1CN(C)C1CCN(CCCOC)C1 (centres undefined)	1.79%	7.8%
CN(C)c1ccc(CNc2cncc(-n3cccn3)n2)cc1	-4.37%	-28%
COc1cccc(CNc2c(C)cnc3c2c(=O)n(C)c(=O)n3C)c1	-3.02%	-31.1%
CCCN(CC1COc2ccccc2O1)C(=O)CCn1cncn1 (centres undefined)	-2.54%	34.4%
O=C(COCc1nc(-c2ccncc2)no1)N1CCCCCC1	10.6%	-22.7%
O=C(NCC(O)c1ccccc1Cl)c1cccc(-n2cnnn2)c1 (centres undefined)	7.85%	2.65%
CC(=O)N1CCCC1c1csc(Nc2cnccn2)n1 (centres undefined)	3.49%	29.9%
CCOc1ccccc1C(CC(=O)Nc1ccc(C)cn1)NC(C)=O (centres undefined)	-0.122%	14.7%
CC(=O)N1CCC(c2cncc(Oc3ccccc3)n2)CC1	0.485%	3.32%
